# According to PubChem BioAssay AID1159580 (chemical genetic matrix, 2015):
# Among all 5,500 compounds or so, about 2,000 (36%) were called active. Roughly 18% stayed inconclusive and do not appear here. Some of the results follow. Unmarked numbers belong to inactive results. No stated cut-off is given here; in the data, active means normalized growth mostly below about 0.91 (no sharp cut-off); inconclusive means no clear call, values can overlap the other calls; inactive means mostly above about 0.92.
# Experiment: chemical genetic growth profiling, strain panel (AID 1159580);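 further: tested at 20 µM; growth read once vehicle control cultures reached saturation at 30 °C; 1 = growth at the plate median or of vehicle wells; lower values mean less growth of the strain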
# Conditions: S. cerevisiae deletion strains, growth OD
# [1] = locus YDL101C, strain DUN1, hits give low values
# [2] = locus YHR030C, strain SLT2, hits give low values
structure (smiles),measurement,setting,value
Clc1cc(Cl)cc(C=NCc2ccccc2)c1,normalized growth,"locus YAR019C, strain CDC15, hits give low values",0.958
same,normalized growth,"locus YBL105C, strain PKC1, hits give low values",0.946
same,normalized growth,"locus YBR135W, strain CKS1, hits give low values",0.961
same,normalized growth,"locus YBR136W, strain MEC1, hits give low values",0.957
same,normalized growth,"locus YBR160W, strain CDC28, hits give low values",0.955
same,normalized growth,"locus YDL017W, strain CDC7, hits give low values",0.951
same,normalized growth,"locus YDL028C, strain MPS1, hits give low values",0.958
same,normalized growth,[1],0.964
same,normalized growth,"locus YDL108W, strain KIN28, hits give low values",0.964
same,normalized growth,"locus YDL132W, strain cdc53, hits give low values",0.959
same,normalized growth,"locus YDL214C, strain PRR2, hits give low values",0.665 (active)
same,normalized growth,"locus YDR052C, strain DBF4, hits give low values",0.957
same,normalized growth,"locus YDR054C, strain cdc34, hits give low values",0.95
same,normalized growth,"locus YDR226W, strain ADK1, hits give low values",0.957
same,normalized growth,"locus YDR477W, strain SNF1, hits give low values",0.621 (active)
same,normalized growth,"locus YER123W, strain YCK3, hits give low values",0.364 (active)
same,normalized growth,"locus YER133W, strain GLC7, hits give low values",0.625 (active)
same,normalized growth,"locus YFL009W, strain cdc4, hits give low values",0.961
same,normalized growth,"locus YFL029C, strain CAK1, hits give low values",0.961
same,normalized growth,"locus YFR003C, strain YPI1, hits give low values",0.95
same,normalized growth,"locus YFR019W, strain FAB1, hits give low values",0.501 (active)
same,normalized growth,"locus YFR028C, strain CDC14, hits give low values",0.967
same,normalized growth,"locus YGR040W, strain KSS1, hits give low values",0.681 (active)
same,normalized growth,"locus YGR052W, strain FMP48, hits give low values",0.627
same,normalized growth,"locus YGR092W, strain DBF2, hits give low values",0.222 (active)
same,normalized growth,[2],0.322 (active)
same,normalized growth,"locus YHR079C, strain IRE1, hits give low values",0.27 (active)
same,normalized growth,"locus YHR082C, strain KSP1, hits give low values",0.616
same,normalized growth,"locus YHR205W, strain SCH9, hits give low values",0.621
same,normalized growth,"locus YIL147C, strain SLN1, hits give low values",0.947
same,normalized growth,"locus YJL095W, strain BCK1, hits give low values",0.375 (active)
same,normalized growth,"locus YJL128C, strain PBS2, hits give low values",0.93
same,normalized growth,"locus YJL157C, strain FAR1, hits give low values",0.458 (active)
same,normalized growth,"locus YJR016C, strain ILV3, hits give low values",0.961
same,normalized growth,"locus YJR066W, strain TOR1 (second series), hits give low values",0.585 (active)
same,normalized growth,"locus YJR066W, strain TOR1, hits give low values",0.433 (active)
same,normalized growth,"locus YKL048C, strain ELM1, hits give low values",0.722 (active)
same,normalized growth,"locus YKL067W, strain YNK1, hits give low values",0.58 (active)
same,normalized growth,"locus YKL101W, strain HSL1, hits give low values",0.692 (active)
same,normalized growth,"locus YKL193C, strain SDS22, hits give low values",0.956
same,normalized growth,"locus YKL203C, strain TOR2, hits give low values",0.691 (active)
same,normalized growth,"locus YLR113W, strain HOG1, hits give low values",0.375 (active)
same,normalized growth,"locus YLR133W, strain CKI1, hits give low values",0.525 (active)
same,normalized growth,"locus YLR403W, strain SFP1, hits give low values",0.479 (active)
same,normalized growth,"locus YML070W, strain DAK1, hits give low values",0.428 (active)
same,normalized growth,"locus YMR001C, strain CDC5, hits give low values",0.947
same,normalized growth,"locus YMR205C, strain PFK2 (second series), hits give low values",0.652 (active)
same,normalized growth,"locus YMR277W, strain FCP1, hits give low values",0.966
same,normalized growth,"locus YNL006W, strain LST8, hits give low values",0.95
same,normalized growth,"locus YNL020C, strain ARK1, hits give low values",0.452 (active)
same,normalized growth,"locus YNL161W, strain CBK1, hits give low values",0.95
same,normalized growth,"locus YNL183C, strain NPR1, hits give low values",0.549 (active)
same,normalized growth,"locus YNL207W, strain RIO2, hits give low values",0.963
same,normalized growth,"locus YNL222W, strain SSU72, hits give low values",0.963
same,normalized growth,"locus YNL307C, strain MCK1 (second series), hits give low values",0.489 (active)
same,normalized growth,"locus YOL078W, strain AVO1, hits give low values",0.965
same,normalized growth,"locus YOL136C, strain PFK27, hits give low values",0.328 (active)
same,normalized growth,"locus YOR061W, strain CKA2, hits give low values",0.441 (active)
same,normalized growth,"locus YOR119C, strain RIO1, hits give low values",0.744
same,normalized growth,"locus YOR231W, strain MKK1, hits give low values",0.364 (active)
same,normalized growth,"locus YOR329C, strain SCD5, hits give low values",0.946
same,normalized growth,"locus YPL031C, strain PHO85, hits give low values",0.589 (active)
same,normalized growth,"locus YPL153C, strain RAD53, hits give low values",0.534 (active)
same,normalized growth,"locus YPL204W, strain HRR25, hits give low values",0.489 (active)
same,normalized growth,"locus YPL209C, strain IPL1, hits give low values",0.957
same,normalized growth,"locus YPL256C, strain CLN2, hits give low values",0.303 (active)
same,normalized growth,"locus YPR025C, strain CCL1, hits give low values",0.953
same,normalized growth,"locus YPR106W, strain ISR1, hits give low values",0.959
same,normalized growth,"locus YPR111W, strain DBF20, hits give low values",0.957
same,normalized growth,"strain NNK1, hits give low values",0.959
same,normalized growth,"strain TSCII, hits give low values",0.954
O=C1c2ccccc2C2(c3ccccc3)NCCN12 (stereo not drawn),normalized growth,"locus YAL013W, strain DEP1, hits give low values",1
same,normalized growth,"locus YBR229C, strain ROT2, hits give low values",1.01
same,normalized growth,"locus YCL061C, strain MRC1, hits give low values",0.987
same,normalized growth,[1],0.982
same,normalized growth,"locus YDR150W, strain NUM1, hits give low values",0.989
same,normalized growth,"locus YEL061C, strain CIN8, hits give low values",1.02
same,normalized growth,"locus YGR078C, strain PAC10, hits give low values",1.01
same,normalized growth,[2],0.972
same,normalized growth,"locus YHR087W, strain rtc3, hits give low values",0.993
same,normalized growth,"locus YJL187C, strain SWE1, hits give low values",0.997
same,normalized growth,"locus YJR043C, strain POL32, hits give low values",0.956
same,normalized growth,"locus YJR075W, strain HOC1, hits give low values",1.01
same,normalized growth,"locus YLR039C, strain RIC1, hits give low values",0.976
same,normalized growth,"locus YLR058C, strain SHM2 (second series), hits give low values",0.997
same,normalized growth,"locus YLR085C, strain ARP6, hits give low values",1.04
same,normalized growth,"locus YLR262C, strain YPT6, hits give low values",0.968
same,normalized growth,"locus YML094W, strain GIM5, hits give low values",1.04
same,normalized growth,"locus YMR219W, strain ESC1, hits give low values",1
same,normalized growth,"locus YMR263W, strain SAP30, hits give low values",1.01
same,normalized growth,"locus YNL128W, strain TEP1, hits give low values",0.983
same,normalized growth,"locus YNL153C, strain GIM3, hits give low values",1.01
same,normalized growth,"locus YNL298W, strain CLA4 (second series), hits give low values",0.995
same,normalized growth,"locus YNL322C, strain KRE1, hits give low values",0.996
same,normalized growth,"locus YNR030W, strain Alg12, hits give low values",0.982
same,normalized growth,"locus YPL055C, strain LGE1, hits give low values",1.04
same,normalized growth,"locus YPL241C, strain CIN2, hits give low values",1.02
same,normalized growth,"locus YPR135W, strain CTF4, hits give low values",0.957
